Columns and labels:
[1] = biological target: Serine/threonine-protein kinase pim-2 (Homo sapiens) (UniProt Q9P1W9); conditions: at 1 µM;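 note: each value is a mean of the inhibition measurements against the kinase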
[2] = biological target: Serine/threonine-protein kinase pim-3 (Homo sapiens) (UniProt Q86V86); conditions: at 0.1 µM
[3] = biological target: Serine/threonine-protein kinase pim-3 (Homo sapiens) (UniProt Q86V86); conditions: at 1 µM
[4] = biological target: T1, MAP kinase-activated protein kinase 5 (Homo sapiens) (UniProt Q8IW41); conditions: at 0.1 µM
T1 sequence (whole entry): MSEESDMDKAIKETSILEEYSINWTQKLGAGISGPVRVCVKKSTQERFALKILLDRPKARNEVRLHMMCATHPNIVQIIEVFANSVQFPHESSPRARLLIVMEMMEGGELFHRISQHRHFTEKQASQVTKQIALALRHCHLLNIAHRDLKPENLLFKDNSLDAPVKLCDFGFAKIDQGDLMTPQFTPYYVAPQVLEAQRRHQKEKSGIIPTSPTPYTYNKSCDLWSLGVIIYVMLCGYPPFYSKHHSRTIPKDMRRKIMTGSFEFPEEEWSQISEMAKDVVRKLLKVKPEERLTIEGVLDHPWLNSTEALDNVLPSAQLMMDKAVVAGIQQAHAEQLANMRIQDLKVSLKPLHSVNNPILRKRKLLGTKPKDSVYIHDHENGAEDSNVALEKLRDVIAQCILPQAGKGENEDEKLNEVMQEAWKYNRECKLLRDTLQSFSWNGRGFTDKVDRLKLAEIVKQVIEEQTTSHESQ

[5] = biological target: T1, MAP kinase-activated protein kinase 5 (Homo sapiens); conditions: at 1 µM
[6] = biological target: Serine/threonine-protein kinase SIK1 (Homo sapiens) (UniProt P57059); conditions: at 0.1 µM
Sequence of Serine/threonine-protein kinase SIK1 (Homo sapiens) (P57059 whole entry): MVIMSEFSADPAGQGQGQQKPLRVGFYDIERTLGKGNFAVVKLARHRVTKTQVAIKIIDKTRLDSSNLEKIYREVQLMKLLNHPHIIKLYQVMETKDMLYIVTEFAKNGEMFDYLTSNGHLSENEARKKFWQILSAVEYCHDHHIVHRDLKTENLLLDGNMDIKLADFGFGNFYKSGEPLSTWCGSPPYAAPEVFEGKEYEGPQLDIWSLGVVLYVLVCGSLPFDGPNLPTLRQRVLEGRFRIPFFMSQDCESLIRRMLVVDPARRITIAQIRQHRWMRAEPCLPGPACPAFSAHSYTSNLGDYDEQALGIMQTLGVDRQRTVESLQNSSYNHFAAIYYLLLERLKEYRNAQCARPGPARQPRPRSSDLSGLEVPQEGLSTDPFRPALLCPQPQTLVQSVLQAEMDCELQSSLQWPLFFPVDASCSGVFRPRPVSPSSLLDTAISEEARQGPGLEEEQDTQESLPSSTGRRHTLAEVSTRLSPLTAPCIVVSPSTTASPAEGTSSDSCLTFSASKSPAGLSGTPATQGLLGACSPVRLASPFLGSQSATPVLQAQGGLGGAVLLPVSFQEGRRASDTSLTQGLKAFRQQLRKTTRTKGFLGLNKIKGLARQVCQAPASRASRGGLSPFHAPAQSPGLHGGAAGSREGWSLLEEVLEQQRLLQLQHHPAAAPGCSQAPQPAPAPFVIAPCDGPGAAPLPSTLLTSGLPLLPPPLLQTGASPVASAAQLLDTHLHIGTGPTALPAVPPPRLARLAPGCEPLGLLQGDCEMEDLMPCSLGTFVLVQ

[7] = biological target: Serine/threonine-protein kinase SIK1 (Homo sapiens) (UniProt P57059); conditions: at 1 µM
[8] = biological target: Serine/threonine-protein kinase SIK2 (Homo sapiens) (UniProt Q9H0K1); conditions: at 0.1 µM
Sequence of Serine/threonine-protein kinase SIK2 (Homo sapiens) (Q9H0K1 whole entry, looked up): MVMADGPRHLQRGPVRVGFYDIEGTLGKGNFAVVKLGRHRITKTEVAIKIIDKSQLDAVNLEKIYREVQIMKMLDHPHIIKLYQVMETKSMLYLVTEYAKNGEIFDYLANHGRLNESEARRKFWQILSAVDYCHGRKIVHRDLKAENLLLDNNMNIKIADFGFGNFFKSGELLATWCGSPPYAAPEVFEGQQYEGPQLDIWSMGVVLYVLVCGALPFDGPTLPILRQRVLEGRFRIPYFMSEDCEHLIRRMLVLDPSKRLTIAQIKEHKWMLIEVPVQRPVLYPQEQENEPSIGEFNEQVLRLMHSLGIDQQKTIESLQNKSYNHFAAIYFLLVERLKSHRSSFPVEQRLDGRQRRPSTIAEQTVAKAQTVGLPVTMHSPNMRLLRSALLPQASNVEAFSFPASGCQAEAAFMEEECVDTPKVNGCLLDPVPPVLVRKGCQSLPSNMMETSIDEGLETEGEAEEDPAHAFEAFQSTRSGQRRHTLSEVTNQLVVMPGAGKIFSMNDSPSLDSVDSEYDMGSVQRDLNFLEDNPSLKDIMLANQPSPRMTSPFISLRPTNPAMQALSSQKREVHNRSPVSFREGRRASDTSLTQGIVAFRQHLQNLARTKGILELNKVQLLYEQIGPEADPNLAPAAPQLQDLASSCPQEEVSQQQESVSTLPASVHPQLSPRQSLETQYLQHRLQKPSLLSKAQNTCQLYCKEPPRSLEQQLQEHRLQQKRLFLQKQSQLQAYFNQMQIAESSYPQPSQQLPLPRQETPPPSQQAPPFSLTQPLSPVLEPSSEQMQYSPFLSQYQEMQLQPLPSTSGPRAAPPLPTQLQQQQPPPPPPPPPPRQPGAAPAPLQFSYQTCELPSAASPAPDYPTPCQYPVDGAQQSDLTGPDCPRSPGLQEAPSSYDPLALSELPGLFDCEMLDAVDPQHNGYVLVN

[9] = biological target: Serine/threonine-protein kinase SIK2 (Homo sapiens) (UniProt Q9H0K1); conditions: at 1 µM
[10] = biological target: T2, Serine/threonine-protein kinase TBK1 (Homo sapiens) (UniProt Q9UHD2); conditions: at 0.1 µM
T2 sequence (whole entry): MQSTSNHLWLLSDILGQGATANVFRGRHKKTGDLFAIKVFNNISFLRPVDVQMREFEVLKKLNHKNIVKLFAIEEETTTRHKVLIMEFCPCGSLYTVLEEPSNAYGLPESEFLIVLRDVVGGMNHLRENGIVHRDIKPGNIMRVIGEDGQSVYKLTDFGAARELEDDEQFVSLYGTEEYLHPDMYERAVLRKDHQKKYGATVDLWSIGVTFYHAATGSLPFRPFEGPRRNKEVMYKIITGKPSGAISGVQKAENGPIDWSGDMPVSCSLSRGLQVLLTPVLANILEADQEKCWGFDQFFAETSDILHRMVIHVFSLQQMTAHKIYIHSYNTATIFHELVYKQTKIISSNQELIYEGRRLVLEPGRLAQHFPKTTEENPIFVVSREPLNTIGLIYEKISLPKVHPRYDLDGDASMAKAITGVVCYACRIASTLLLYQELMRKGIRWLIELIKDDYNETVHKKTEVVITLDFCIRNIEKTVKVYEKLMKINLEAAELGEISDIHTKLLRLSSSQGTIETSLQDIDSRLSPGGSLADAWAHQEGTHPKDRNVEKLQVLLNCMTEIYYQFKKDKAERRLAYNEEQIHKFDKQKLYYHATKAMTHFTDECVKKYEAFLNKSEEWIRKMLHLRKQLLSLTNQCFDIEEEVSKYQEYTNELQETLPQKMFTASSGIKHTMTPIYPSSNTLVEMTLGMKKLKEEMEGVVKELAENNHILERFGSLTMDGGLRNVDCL

[11] = biological target: T2, Serine/threonine-protein kinase TBK1 (Homo sapiens); conditions: at 1 µM
[12] = biological target: T3, Testis-specific serine/threonine-protein kinase 1 (Homo sapiens) (UniProt Q9BXA7); conditions: at 0.1 µM
T3 sequence (whole entry): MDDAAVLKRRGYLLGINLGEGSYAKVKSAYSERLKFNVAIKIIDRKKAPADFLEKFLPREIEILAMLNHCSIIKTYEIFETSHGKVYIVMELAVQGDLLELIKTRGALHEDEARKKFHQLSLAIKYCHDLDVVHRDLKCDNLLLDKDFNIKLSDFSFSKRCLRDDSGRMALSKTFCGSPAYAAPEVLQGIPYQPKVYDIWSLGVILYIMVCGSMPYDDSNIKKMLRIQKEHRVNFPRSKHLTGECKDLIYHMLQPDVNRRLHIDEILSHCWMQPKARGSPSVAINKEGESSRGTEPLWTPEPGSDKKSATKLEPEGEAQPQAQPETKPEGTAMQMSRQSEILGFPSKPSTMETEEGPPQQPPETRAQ

[13] = biological target: T3, Testis-specific serine/threonine-protein kinase 1 (Homo sapiens); conditions: at 1 µM
[14] = biological target: T4, Testis-specific serine/threonine-protein kinase 2 (Homo sapiens) (UniProt Q96PF2); conditions: at 0.1 µM
T4 sequence (whole entry): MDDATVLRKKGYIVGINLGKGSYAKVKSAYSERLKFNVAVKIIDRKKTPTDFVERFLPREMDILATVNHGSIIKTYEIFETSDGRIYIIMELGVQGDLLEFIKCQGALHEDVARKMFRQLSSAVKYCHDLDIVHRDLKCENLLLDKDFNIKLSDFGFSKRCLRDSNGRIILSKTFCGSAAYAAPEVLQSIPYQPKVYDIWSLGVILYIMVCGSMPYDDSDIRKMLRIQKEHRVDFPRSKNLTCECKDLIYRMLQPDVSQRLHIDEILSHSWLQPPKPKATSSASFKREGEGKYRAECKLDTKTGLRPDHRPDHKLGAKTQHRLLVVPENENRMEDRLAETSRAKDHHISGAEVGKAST

[15] = biological target: T4, Testis-specific serine/threonine-protein kinase 2 (Homo sapiens); conditions: at 1 µM
[16] = biological target: Casein kinase I isoform alpha (Homo sapiens) (UniProt P48729); conditions: at 0.1 µM
Sequence of Casein kinase I isoform alpha (Homo sapiens) (P48729 2-337 limits assumed): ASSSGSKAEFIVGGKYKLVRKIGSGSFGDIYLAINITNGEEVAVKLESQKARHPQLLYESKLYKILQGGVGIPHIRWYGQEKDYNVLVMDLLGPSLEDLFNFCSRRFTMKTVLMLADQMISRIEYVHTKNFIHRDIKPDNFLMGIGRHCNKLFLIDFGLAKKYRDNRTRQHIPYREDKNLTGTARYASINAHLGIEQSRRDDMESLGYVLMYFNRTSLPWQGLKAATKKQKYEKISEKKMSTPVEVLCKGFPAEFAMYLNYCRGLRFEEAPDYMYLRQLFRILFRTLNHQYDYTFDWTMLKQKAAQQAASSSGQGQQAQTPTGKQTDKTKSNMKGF

[17] = biological target: Casein kinase I isoform alpha (Homo sapiens) (UniProt P48729); conditions: at 1 µM
[18] = biological target: Casein kinase I isoform gamma-1 (Homo sapiens) (UniProt Q9HCP0); conditions: at 0.1 µM
Sequence of Casein kinase I isoform gamma-1 (Homo sapiens) (Q9HCP0 whole entry, looked up, canonical isoform): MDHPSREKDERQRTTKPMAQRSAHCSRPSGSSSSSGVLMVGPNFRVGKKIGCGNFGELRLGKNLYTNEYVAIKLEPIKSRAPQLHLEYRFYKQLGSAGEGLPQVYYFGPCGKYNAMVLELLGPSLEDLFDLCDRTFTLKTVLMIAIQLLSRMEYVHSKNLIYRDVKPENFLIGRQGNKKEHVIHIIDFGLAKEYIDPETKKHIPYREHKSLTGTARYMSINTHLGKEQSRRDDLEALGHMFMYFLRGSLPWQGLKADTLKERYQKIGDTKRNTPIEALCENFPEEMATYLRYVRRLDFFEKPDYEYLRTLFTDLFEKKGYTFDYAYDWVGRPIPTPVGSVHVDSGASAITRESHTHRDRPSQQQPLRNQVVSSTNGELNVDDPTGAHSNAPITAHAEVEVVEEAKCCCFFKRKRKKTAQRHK

[19] = biological target: Casein kinase I isoform gamma-1 (Homo sapiens) (UniProt Q9HCP0); conditions: at 1 µM
[20] = biological target: Casein kinase I isoform gamma-2 (Homo sapiens) (UniProt P78368); conditions: at 0.1 µM;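 note: values are mean inhibition figures reported as part of the GSK PKIS dataset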
Sequence of Casein kinase I isoform gamma-2 (Homo sapiens) (P78368 whole entry, looked up, canonical isoform): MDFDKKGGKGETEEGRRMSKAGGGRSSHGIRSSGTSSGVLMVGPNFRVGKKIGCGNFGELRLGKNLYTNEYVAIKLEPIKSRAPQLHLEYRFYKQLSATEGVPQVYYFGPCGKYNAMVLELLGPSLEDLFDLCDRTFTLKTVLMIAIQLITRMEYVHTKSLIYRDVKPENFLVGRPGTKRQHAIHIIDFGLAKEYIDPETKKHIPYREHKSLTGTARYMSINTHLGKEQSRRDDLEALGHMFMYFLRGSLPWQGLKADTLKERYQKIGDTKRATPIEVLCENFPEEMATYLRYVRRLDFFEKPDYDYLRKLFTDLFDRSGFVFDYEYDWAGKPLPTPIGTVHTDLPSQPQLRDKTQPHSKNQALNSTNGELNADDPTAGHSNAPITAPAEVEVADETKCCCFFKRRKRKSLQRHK

Sequence of Serine/threonine-protein kinase pim-2 (Homo sapiens) (Q9P1W9 whole entry, looked up): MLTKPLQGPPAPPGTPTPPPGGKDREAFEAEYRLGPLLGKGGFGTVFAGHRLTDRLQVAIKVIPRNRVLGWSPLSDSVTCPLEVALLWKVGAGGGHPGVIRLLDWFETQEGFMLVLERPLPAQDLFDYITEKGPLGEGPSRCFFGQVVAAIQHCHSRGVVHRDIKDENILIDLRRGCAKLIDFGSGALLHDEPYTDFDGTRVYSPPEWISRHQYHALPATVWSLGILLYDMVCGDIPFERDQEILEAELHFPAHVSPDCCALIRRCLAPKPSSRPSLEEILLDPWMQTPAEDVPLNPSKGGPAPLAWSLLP

Row | SMILES | inhibition [1] | inhibition [2] | inhibition [3] | inhibition [4] | inhibition [5] | inhibition [6] | inhibition [7] | inhibition [8] | inhibition [9] | inhibition [10] | inhibition [11] | inhibition [12] | inhibition [13] | inhibition [14] | inhibition [15] | inhibition [16] | inhibition [17] | inhibition [18] | inhibition [19] | inhibition [20]
1 | c1cnn2ncc(-c3ccnc(NCCCN4CCOCC4)n3)c2c1 | -1.06% | -0.56% | -0.85% | 1.09% | 1.07% | 3.47% | 6.56% | 3.35% | 2.87% | 0.82% | 1.95% | 3.58% | 2.58% | 2.3% | 1.85% | 2.74% | 16.4% | 3.57% | 4.83% | 3.07%
2 | COc1ccccc1-c1cc(/C=C2\C(=O)Nc3ncc(Br)cc32)cc(Br)c1O | -0.06% | -1.67% | -1.54% | 1.35% | 0.67% | 3.09% | 9.01% | 0.5% | 10.4% | 0.53% | 6.07% | 4.24% | 6.09% | 2.5% | 1.91% | 2.91% | 5.66% | 5.05% | 5.44% | 3.14%
3 | Fc1ccc(Nc2nccc(-c3c(-c4ccc(C(F)(F)F)cc4)nn4ncccc34)n2)cc1F | 5.02% | -0.88% | -1% | 0.6% | -0.23% | 5.43% | 3.1% | 3.76% | 2.08% | -0.07% | 5.12% | 2.94% | 0.83% | 0.43% | -1.83% | 8.3% | 5.37% | 3.69% | 4.68% | 1.53%
4 | COc1cc(N2CCN(C(C)C)CC2)ccc1Nc1nc(Nc2cccc3ncccc23)c2cc[nH]c2n1 | 0.36% | -0.71% | 0.17% | 0.21% | -0.62% | -2.95% | 0.48% | -4.22% | 3.12% | -0.11% | 0.59% | 5.22% | 31.2% | 0.31% | 11.3% | -0.03% | 2.43% | -1.03% | -0.55% | -1.25%
5 | CC(C)c1ccc(-c2cc(-c3c[nH]nc3-c3ccccn3)ccn2)cc1 | -0.1% | 0.23% | -0.66% | 0.04% | -0.19% | 0.32% | 0.87% | -2.6% | -1.02% | 0.97% | -0.11% | 0.45% | 0.81% | -0.82% | -1.06% | 3.57% | 9.88% | 0.64% | 2.41% | 0.19%
6 | COc1cccc(Nc2nccc(-c3cnn4ncccc34)n2)c1 | 2.39% | 2.39% | 17.6% | 0.42% | 3.44% | 6.56% | 20.8% | 4.86% | 13.6% | 4.06% | 22.9% | 2.07% | 12.8% | 0.21% | 0.62% | 14.9% | 48% | 2.61% | 20.5% | 4.45%
